Compound activity: PubChem BioAssay, National Center for Advancing Translational Sciences (NCATS)
ELG1 repair inh: inhibitors of ELG1-dependent DNA repair in HEK293T cells | AID 504467 | Potency, µM (doses to about 46.1 µM), actives largely listed as inhibitors | actives 2.3% (n = 330,000) | HEK293T ELG1-luciferase reporter, luminescence, 16 h; DNA damage induced by 5-fluorouridine; also: nearly all actives have a fitted effect of over 55% in size
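Luminescence from the luciferase reporter, measured 30 min after ONE-Glo reagent at room temperature, was the read-out. Beforehand, 2,000 cells per well were exposed for 16 hr at 37 °C to 5-fluorouridine together with compound or vehicle.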
TRPV1 agonist: activates the human vanilloid receptor TRPV1. AID 540275. TRPV1-expressing cells, Fluo-8 calcium influx, agonist mode. activation, % at 8.33 µM. actives 0.19% (n = 320,000). Q8NER1; in the data active = activation above about 80%; inconclusive = between about 30% and that limit
Target sequence (Q8NER1 whole entry, looked up): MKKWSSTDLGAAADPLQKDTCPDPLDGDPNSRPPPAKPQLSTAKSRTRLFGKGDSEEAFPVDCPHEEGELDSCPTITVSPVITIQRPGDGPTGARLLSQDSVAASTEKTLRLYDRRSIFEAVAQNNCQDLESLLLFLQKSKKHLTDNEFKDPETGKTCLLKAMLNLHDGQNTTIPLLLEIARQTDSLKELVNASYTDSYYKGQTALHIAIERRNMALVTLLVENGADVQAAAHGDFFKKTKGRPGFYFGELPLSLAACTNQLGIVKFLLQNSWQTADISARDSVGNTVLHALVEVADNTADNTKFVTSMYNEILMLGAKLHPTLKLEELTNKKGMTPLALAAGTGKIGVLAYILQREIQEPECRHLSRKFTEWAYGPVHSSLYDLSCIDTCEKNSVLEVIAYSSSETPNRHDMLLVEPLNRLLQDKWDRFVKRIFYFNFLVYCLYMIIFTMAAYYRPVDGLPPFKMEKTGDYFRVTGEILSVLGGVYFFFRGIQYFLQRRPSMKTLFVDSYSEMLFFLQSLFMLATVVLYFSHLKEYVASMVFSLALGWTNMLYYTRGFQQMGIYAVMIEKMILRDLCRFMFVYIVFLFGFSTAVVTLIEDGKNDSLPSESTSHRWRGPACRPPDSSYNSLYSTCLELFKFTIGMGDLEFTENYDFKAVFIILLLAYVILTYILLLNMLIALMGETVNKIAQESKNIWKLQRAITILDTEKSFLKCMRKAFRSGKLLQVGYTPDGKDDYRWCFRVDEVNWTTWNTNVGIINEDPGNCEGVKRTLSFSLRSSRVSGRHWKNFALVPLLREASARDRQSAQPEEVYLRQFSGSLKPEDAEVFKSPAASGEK
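TRPV1-expressing cells were cultured overnight at 35.5C and loaded with Fluo-8 calcium dye for 40 to 90 min at room temperature. After a 10 s baseline, compound was added and calcium influx was read kinetically for 3 min (ex 480/em 520 nm).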
TRPV1 PAM: potentiators of human vanilloid receptor 1 (TRPV1); Q8NER1; TRPV1-expressing cells, Fluo-8 calcium influx, capsaicin EC20 potentiation; potentiation, % at 8.33 µM; actives 0.02% (n = 320,000); AID 540277; in the data active = potentiation above about 80%; inconclusive = between about 30% and that limit
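TRPV1-expressing cells were cultured overnight at 35.5C and loaded with Fluo-8 calcium dye for 40 to 90 min at room temperature. After a 10 s baseline, compound was added and calcium influx was read kinetically for 3 min (ex 480/em 520 nm).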
FUS yeast rescue: rescues growth of FUS-expressing yeast; S. cerevisiae FUS-expressing, growth rescue, OD600, 24 h; Potency, µM (series often up to 76.6 µM), usual class: activators; actives 0.24% (n = 390,000); also: nearly all actives have a fitted effect of over 55% in size
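FUS-expressing yeast, raffinose-pregrown, induced in 2% galactose minimal medium at OD 0.005; compounds in a dilution series, 24hr at 30C. Growth restoration read as absorbance at 600 nm. CP55940 positive control, DMSO negative.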
Giardia kill: Giardia lamblia killing. activity change, % at 7.66 µM, hits read low. actives 0.15% (n = 340,000). AID 540267. Giardia lamblia trophozoite viability; in the data active = activity change below about -80%; inconclusive = between about -30% and that limit;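 also: parasites exposed to compound for two days anaerobically before the ATP read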
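Giardia trophozoites, 100 cells per well, were exposed to compounds for 48 hrs at 37 deg C under anaerobic conditions; viability was then read as ATP content by bioluminescence after 15-30 min at room temperature.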
ELG1 FLuc counter: luciferase inhibition in cell-free luciferin readout for ELG1 hits | shares compounds with ELG1 repair inh | cell-free firefly luciferase luminescence counter-screen, ViewLux | Potency, µM (top dose mostly 46.1 µM), actives largely listed as inhibitors | actives 3% (n = 350) | AID 624247
ELG1-Luc inh: confirmation of human ELG1-dependent DNA repair inhibitors; shares compounds with ELG1 repair inh; HEK293T ELG1-luciferase levels, luminescence; cells co-treated with 5-fluorouridine; Potency, µM (highest dose often 46.1 µM), actives largely listed as inhibitors; actives 68% (n = 670); AID 624248; also: nearly all actives have a fitted effect of over 55% in size
ELG1 MMS Luc: confirmation of human ELG1 repair inhibitors, MMS stimulated | HEK293T luciferase-tagged ELG1 level, MMS stimulated | shares compounds with ELG1 repair inh | Potency, µM (titrated, usually from 46.1 µM), actives largely listed as inhibitors | AID 624249 | actives 53% (n = 670); also: nearly all actives have a fitted effect of over 60% in size
ELG1 5FU viab: confirmation of ELG1 repair inhibitors: viability with 5FU; shares compounds with ELG1 repair inh; cell viability with 5-FU, ELG1-dependent repair; Potency, µM (doses to about 46.1 µM), usual class: cytotoxic; 670 tested, under 10 active;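 also: ELG1-luc HEK293T cells cotreated with 5-fluorouridine at 10 µM final; viability measured 16 h after compound addition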
ELG1 MMS viab: confirmation of ELG1 repair inhibitors: viability with MMS; shares compounds with ELG1 repair inh; Cell viability with MMS, ELG1-dependent DNA repair; Potency, µM (top dose mostly 46.1 µM), actives largely listed as cytotoxic; actives 33% (n = 670);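 also: ELG1-luc HEK293T cells co-treated with 10 µM MMS; viability read 16 h after compound addition; nearly all actives have a fitted effect of over 60% in size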
ELG1 unstim viab: affects unstimulated cell viability, ELG1 hit counter-screen | cell viability counter-screen, unstimulated, luminescence | shares compounds with ELG1 repair inh | Potency, µM (doses to about 45.9 µM), hits mostly cytotoxic | actives 8% (n = 900) | AID 624252;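 also: compound exposure lasted 16 hours before reading; nearly all actives have a fitted effect of over 55% in size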
FLuc biochem: counter-screen for ELG1 repair inhibitors: firefly luciferase inhibition. actives 10% (n = 350). AID 624253. purified firefly luciferase, luminescence counter-screen. Potency, µM (top dose mostly 57.5 µM), usual class: inhibitors. shares compounds with ELG1 repair inh
Hits are given with their value; n = inactive; u = inconclusive; x = no result shown. Most compounds without a hit are left out; they make up all but 2.3% or so of the library. Unless noted, calls follow the shape of the dose curve; as a rule, active = well fitted curve in the direction sought with a large enough effect; inconclusive = small, poorly fitted or top-dose-only effect, or another doubt; inactive = no such curve, though single readings can be large; an effect the other way counts as inactive or inconclusive.

SMILES	ELG1 repair inh	TRPV1 agonist	TRPV1 PAM	FUS yeast rescue	Giardia kill	ELG1 FLuc counter	ELG1-Luc inh	ELG1 MMS Luc	ELG1 5FU viab	ELG1 MMS viab	ELG1 unstim viab	FLuc biochem
CCN(C[C@H]1N[C@@](CC)(C(=O)OC)[C@H]2C(=O)N(Cc3ccccc3)C(=O)[C@@H]12)S(=O)(=O)c1ccc(C)cc1	u	x	x	n	n	x	x	x	x	x	x	x
C[C@@H]1C[C@H](C)C[C@H](C)[C@@H](O)CC(=O)O[C@H]([C@H]2CCC[C@H]2C(=O)O)C/C=C/C=C(/C#N)[C@H](O)[C@@H](C)C1	x	x	x	x	x	u	0.4µM	0.79µM	u	6.3µM	u	n
COc1ccc(/C(=N/OC(C)=O)c2nccc3cc(OC)c(OC)cc23)cc1OC	3.3µM	n	n	n	n	x	u	n	u	n	n	x
O=C(Nc1ccccc1)c1cccn(Cc2ccccc2)c1=O	n	n	n	n	n	x	x	x	x	x	x	x
CC(C)NC(=O)C(C)N1CCN(S(=O)(=O)c2ccc3ccccc3c2)CC1 (configuration not stated)	u	n	u	n	n	x	x	x	x	x	x	x
O=C(Nc1ccncc1)c1cccn(Cc2ccccc2)c1=O	3.3µM	n	n	n	n	x	n	2.2µM	n	2.5µM	u	x
CC(=O)O[C@H]1C[C@@H](O[C@@H]2[C@H](C)O[C@H](O[C@@H]3[C@H](C)O[C@H](O[C@@H]4CC[C@@]5(C)[C@@H](CC[C@]6(C)[C@]5(C)C[C@H](O)[C@]5(C)[C@@H](C7=CC(=O)OC7)CC[C@@]56O)C4)C[C@@H]3O)C[C@@H]2O)O[C@@H](C)[C@H]1O[C@H]1O[C@@H](CO)[C@@H](O)[C@@H](O)[C@@H]1O	x	x	x	x	x	u	1.1µM	0.6µM	u	1.7µM	u	n
CO/C1=C\C(C)=C\[C@@H](C)[C@@H](O)[C@H](C)C/C(C)=C/C=C/[C@H](OC)[C@H]([C@@H](C)[C@@H](O)[C@H](C)[C@H]2C[C@@H](O)[C@H](C)[C@@H](C(C)C)O2)OC1=O	x	x	x	x	x	n	n	n	n	u	u	n
COc1ccc(CCn2c(O)c(C=NCc3cccnc3)c(=O)[nH]c2=O)cc1OC	n	n	n	n	n	x	x	x	x	x	x	x
CC(=O)OC1CCC23C(=O)OC45CCC(C6=CC(=O)OC6)C4(C)CCC2C5CCC3(O)C1 (configuration not stated)	x	x	x	x	x	x	1.3µM	0.63µM	u	1.3µM	0.44µM	x
CC(=O)OCC1=C[C@H]2[C@@H]3C(C)(C)[C@]3(OC(=O)Cc3ccccc3)C[C@@H](C)[C@]2(O)[C@@H]2C=C(C)C(=O)[C@@]2(O)C1	x	x	x	x	x	x	x	x	x	x	u	x
COc1ccc(-c2oc(=O)n(C)c2-c2ccc(OC)cc2)cc1	u	n	n	n	n	x	x	x	x	x	x	x
CC(C)CCOP(=O)(c1ccc(N(C)C)cc1)C(O)c1ccc(Cl)cc1Cl (configuration not stated)	u	n	n	u	n	x	x	x	x	x	x	x
COC(=O)c1ccc2ccn(CC(=O)NC(C)C)c2c1	u	n	n	n	n	x	x	x	x	x	x	x
CCOc1ccc(OCC)c(NC(=O)CN2CCN(c3ccc(C)cc3C)CC2)c1	u	n	n	n	n	x	x	x	x	x	x	x
CCN(CC)c1ccc(NC(=O)c2cccc(C)c2)cc1S(=O)(=O)Nc1ccccc1OC	u	n	n	x	n	x	x	x	x	x	x	x
COc1cc([C@@H]2c3cc4c(cc3C[C@H]3COC(=O)[C@@H]32)OCO4)cc(OC)c1O	x	x	x	x	n	x	x	x	x	x	x	x
COc1ccc(C(=O)CC2(CC(=O)c3ccc(OC)cc3)C(=O)N(C)C(=O)N(C)C2=O)cc1	1.6µM	n	n	n	n	x	0.5µM	n	u	n	n	x
CC(=O)OC1CC[C@]2(C)C(CCC3C2CC[C@]2(C)C(C4=CC(=O)OC4)C(OC(C)=O)CC32O)C1 (some centres not stated)	x	x	x	x	x	x	1.4µM	0.89µM	u	1.3µM	0.63µM	x
C[C@H]1CCC[C@@H](O)CCC/C=C/c2cc(O)cc(O)c2C(=O)O1	2.8µM	n	n	n	n	x	4µM	4µM	n	u	u	x
CCCCCCCCCCCCCC(=O)O[C@@H]1[C@@H](C)[C@@]2(O)[C@H](C=C(CO)C[C@]3(O)C(=O)C(C)=C[C@@H]23)[C@@H]2C(C)(C)C12OC(C)=O (some centres not stated)	x	x	x	x	x	n	x	x	x	x	u	u
CCCC(=O)O[C@@H]1[C@@H](C)[C@@]2(O)[C@@H](C=C(CO)C[C@]3(O)C(=O)C(C)=C[C@@H]23)[C@@H]2C(C)(C)[C@]12OC(=O)CCC	x	x	x	x	x	x	x	x	x	x	u	x
CC1OC(=O)C(C(C)C)NC(=O)C(C(C)C)OC(=O)C(C(C)C)NC(=O)C(C)OC(=O)C(C(C)C)NC(=O)C(C(C)C)OC(=O)C(C(C)C)NC(=O)C(C)OC(=O)C(C(C)C)NC(=O)C(C(C)C)OC(=O)C(C(C)C)NC1=O (configuration not stated)	x	x	x	x	x	u	n	0.035µM	u	0.079µM	0.035µM	n
COc1ccc(Cc2nccc3cc(OC)c(OC)cc23)cc1OC	n	n	n	n	n	x	x	x	x	x	x	x
Cn1c(=O)oc2cc(NC(=O)CCl)ccc21	u	n	n	n	n	x	x	x	x	x	x	x
Cc1cc(C)nc(OC(=O)c2ccc(Cl)cc2Cl)n1	u	n	n	x	x	x	x	x	x	x	x	x
O=c1c2ccccc2nc(-c2ccccc2)n1-n1cccc1	n	n	n	n	n	x	x	x	x	x	x	x
C[C@@H]1C[C@@H]2[C@H]([C@H]3C=C(COC(=O)c4ccccc4)[C@@H](O)[C@]4(O)[C@@H](O)C(OC(=O)c5ccccc5)=C[C@@]14C3=O)C2(C)C	x	x	x	x	x	n	x	x	x	x	u	n
